IMPase Li cell = cell-permeable IMPase inhibitors with lithium potentiation. 0.35% of 210,000 active. CHO-M1 cells, IP1 TR-FRET (IP-One), carbachol + lithium. Potency, µM (top dose mostly 59.4 µM), for inactives: at the highest dose activity, negative = IMPase inhibition, hits mostly inhibitors;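 also: IP1 builds up when IMPase is blocked and the TR-FRET signal falls; potency is read from the fitted curve at half-maximal effect; plate controls were basal vehicle for no effect and high inhibitor control for full effect; nearly all actives have a fitted effect of over 50% in size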
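CHO cells stably expressing M1 receptor (2000/well) were cultured 16–30 h, then exposed to compounds with a small lithium addition for 30 min at 37C. IP1 was measured by TR-FRET competition; AC50 from Hill fits.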
Lamin A splicing = modulators of lamin A splicing | HeLa LMNA splicing GFP/RFP minigene ratio, 48 h | Potency, µM (highest dose often 46.1 µM), for inactives: at the highest dose ratio change, negative = inhibition, most hits filed as inhibitors | 0.01% of 200,000 active | AID 1487; active = well fitted inhibition curve with a large enough effect in the signal ratio, with a control signal flat, not every such curve was filed as active; inconclusive = small, poorly fitted or top-dose-only effect, or effect the other way, or a change in a side signal; the % refers to the signal ratio; also: potency is read from the fitted curve at half-maximal effect; % is scaled to controls: 0 for no effect and ±100 for the full control effect
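S3 HeLa cells stably expressing lamin A-EGFP splicing minigene plus DsRed2, 600 cells/well, 48 h compound exposure at 37C. Laser-scanning cytometry; analysed as GFP (500-530 nm)/RFP (575-640 nm) total intensity ratio; 0.5% DMSO vehicle.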
Luc counter = counter-screen: inhibitors of Kinase-Glo firefly luciferase. Q27757. Kinase-Glo luciferase, ATP luminescence, 8 min. Potency, µM (top dose mostly 38.3 µM), inactives show top-dose activity change, negative = inhibition, usual class: inhibitors. 0.28% of 200,000 active. AID 1379; also: potency is read from the fitted curve at half-maximal effect; % is scaled to controls: 0 for no effect and ±100 for the full control effect; nearly all actives have a fitted effect of over 60% in size
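Recombinant Kinase-Glo luciferase, 10 uM ATP (linear range), luciferin; imidazole pH 7.2 / KCl / MgCl2 / Tween / BSA buffer; 8 min RT; luminescence.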
TCR act = T cell receptor activation. 330,000 tested, under 10 active. AID 504894. primary human leukocytes, anti-CD3, IL-2 HTRF, 48 h. Potency, µM (top dose mostly 9.22 µM), for the others: at the top dose activation of IL-2 secretion, actives largely listed as activators; also: % of control where 0% means no effect
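Activity was scored as IL-2 release from primary human leukocytes given only a TCR signal (a-CD3 beads) plus compound for 48 hr. Detection used a two-antibody HTRF format read at 665nm.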
The depositor's hits bear a star; ? = inconclusive; · = no result shown; ! = not confirmed by another sample; [ ] = another dose, or the depositor's remark. A selection: hits, their analogues and other compounds. The true share with any hit is near 0.34%. Unless noted, calls follow the shape of the dose curve; as a rule, active = well fitted curve in the direction sought with a large enough effect; inconclusive = small, poorly fitted or top-dose-only effect, or another doubt; inactive = no such curve, though single readings can be large; an effect the other way counts as inactive or inconclusive.

SMILES	IMPase Li cell	Lamin A splicing	Luc counter	TCR act
Cc1sc(NC(=S)NC(=O)CCc2ccccc2)c(C(N)=O)c1C	11µM*	-18%	-4%	-4%[46.1 µM]
COc1ccc(S(=O)(=O)NCc2nc3nc(C)cc(C)n3n2)cc1OC	·	·	·	-7%
CCOC(=O)CSc1ccc2ccccc2n1	-26%	-14%[46 µM]	0%	-49%
S=c1nc(SCc2ccccc2)[nH]c2ccccc12	14µM*	·	-1%	-8%
COc1cc(SC)ccc1C(=O)N(Cc1ccccc1)c1ccccn1	·	·	·	-3%
COc1ccc(/C=N/N=C(\N)c2nonc2N)cc1	-4%	18%[46 µM]	10µM*	0%
CC(=O)C1=C(O)C(=O)N(c2cccnc2)C1c1ccc(Cl)cc1 (stereo not drawn)	6.3µM*	-1%	1%	-2%
NS(=O)(=O)c1ccc2nc(-c3ccccc3)c(-c3ccccc3)nc2c1	·	·	·	3%
CC(=O)Oc1cccc2c1C(=O)C1CC=CC(OC(C)=O)C1C2=O (stereo not drawn)	·	·	·	-6%
CCc1nnc(NS(=O)(=O)c2ccc(N=Cc3c(C)[nH]n(-c4ccc(C)c(C)c4)c3=O)cc2)s1	6%	-5%	2µM*	-2%[46.1 µM]
O=C(CNC(=O)c1ccc2ccccc2c1)OCC(=O)N1CCN(S(=O)(=O)c2ccc3ccccc3c2)CC1	-7%	-6%	4%	-31%[46.1 µM]
N#CCCSc1ncnc2c1oc1ccccc12	11µM*	2%	2%	-15%
COCCNC(=O)C(c1cccs1)N(C(=O)Cn1nnc2ccccc21)c1ccc(OC)cc1 (stereo not drawn)	22%	-13%	-2%	2%[46.1 µM]
CCNc1ncc2nc(-c3ccc(F)cc3)c(=O)n(CCc3ccccc3)c2n1	5.6µM*	?	·	·
COc1cc(OC)cc(C(=O)Nc2ccc(-n3cnnn3)c(C)c2)c1	-1%[38.3 µM]	2%	14µM*	-1%
CCCN1CCN(CCCNC(=O)Cn2c(-c3cccs3)cc3ccccc32)CC1	·	-4%[46 µM]	·	·
Cc1cc(SCCC(=O)O)nc2ccccc12	11µM*	2%	-2%	-4%
O=C(CNC(=O)c1ccccc1)OCC(=O)c1cccs1	·	·	·	-7%
O=C(C1=C(O)C(=O)N(CCN2CCOCC2)C1c1ccc(F)cc1)c1cc2ccccc2o1 (stereo not drawn)	·	·	·	-1%
O=C(c1cc2c(s1)-c1ccccc1OC2)N1CCN(c2ccccn2)CC1	10µM*	2%	-3%	-2%
CC1(C)N([O-])C2=C(c3ccccc3C2=O)[N+](=O)C1(C)C	7%[38.3 µM]	5%	15%	-17%
CCOC(=O)CC(=O)CSc1ncnc2c1oc1ccccc12	8.9µM*	2%	-5%	2%
O=C(CSc1ncnc2c1oc1ccccc12)NCc1ccco1	11µM*	?	-6%	·
Cc1ccc(NC(=O)C(=O)NCCN2CCN(S(=O)(=O)c3ccccc3)CC2)cc1C	5%	?	2%	-1%
COc1cc(NC(=O)Cn2c(C)cc3ccccc3c2=O)cc(OC)c1OC	25µM*	?	-2%	-11%
SMILES	IMPase Li cell	Lamin A splicing	Luc counter	TCR act
CC(C)c1nc2ccc(C(=O)NCCCN3CCN(c4ccccc4F)CC3)cc2o1	·	-8%[46 µM]	·	·
Cc1ccc(C2C(C#N)=C(N)SC(N)=C2C#N)cc1	?	8%	-1%	-3%
COC(=O)C1=C(CS(=O)(=O)c2ccccc2)NC(=O)NC1c1ccc(OC)c(OC)c1 (stereo not drawn)	·	·	·	-7%
COc1ccccc1-c1cc(C(=O)Nc2ccc(F)cc2F)no1	8.9µM*	11%	-5%	·
COc1ccc(/C=C/C(=O)c2ccccc2O)cc1	15%	-1%	?	-8%
COc1cc(C(=O)NCC2(c3ccccc3)CCCC2)cc(OC)c1OC	·	·	·	-2%
N/C(=N\OC(=O)c1ccc(Cl)cc1)c1ccccn1	-7%[38.3 µM]	?	6.3µM*	0%
COc1ccccc1CNC(=O)c1cnc(N(C)C)nc1	·	-3%[46 µM]	·	·
N/C(=N\OC(=O)c1ccccc1Cl)c1ccccn1	8%[38.3 µM]	-11%	11µM*	-6%
O=C(NCCN1CCN(c2ccccc2)CC1)c1cccn2c(=O)c3ccccc3nc12	·	-15%	·	2%[46.1 µM]
O=C(c1ccc2c(c1)[nH]c(=S)n1c3ccccc3nc21)N1CCN(c2ncccn2)CC1	7.1µM*	13%	-7%	4%

Source: PubChem (National Center for Advancing Translational Sciences (NCATS))
